Results from PubChem BioAssay.

Legend:
[1] = target: Tumor necrosis factor receptor superfamily member 10B (Homo sapiens) (UniProt O14763); assay: viability loss of caspase-8 NB7 cells with TRAIL – with/without TRAIL, luminescence panel, confirmation (AID 651596); settings: NB7 neuroblastoma + caspase-8, TRAIL sensitization, NB7 Caspase-8, with TRAIL, mean of runs, at 10 µM, stronger effect = higher value
[2] = as above; settings: NB7 neuroblastoma + caspase-8, without TRAIL, NB7 Caspase-8, without TRAIL, mean of runs, at 10 µM

Chain of Tumor necrosis factor receptor superfamily member 10B (Homo sapiens) (O14763 whole entry, looked up): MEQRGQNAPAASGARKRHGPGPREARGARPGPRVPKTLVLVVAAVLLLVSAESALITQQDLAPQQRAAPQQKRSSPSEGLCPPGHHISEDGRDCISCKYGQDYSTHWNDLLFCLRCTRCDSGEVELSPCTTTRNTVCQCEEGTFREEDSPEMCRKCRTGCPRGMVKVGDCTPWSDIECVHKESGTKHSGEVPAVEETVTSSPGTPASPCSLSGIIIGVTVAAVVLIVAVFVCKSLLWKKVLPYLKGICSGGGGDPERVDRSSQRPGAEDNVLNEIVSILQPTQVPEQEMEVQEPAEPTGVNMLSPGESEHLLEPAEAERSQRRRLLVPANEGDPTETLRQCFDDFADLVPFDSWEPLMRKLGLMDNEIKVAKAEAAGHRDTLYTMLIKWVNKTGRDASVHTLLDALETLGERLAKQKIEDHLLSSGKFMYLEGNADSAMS

Row | Compound | activity [1] [%] | activity [2] [%]
1 | CN(C)CCNC(=O)c1cccc(-c2cc(NC=O)c3ncc(-c4cccc(C(F)(F)F)c4)n3c2)c1 | 99.4 | 99.5
2 | CCOc1ccc(OCC(=O)Nc2cccc(S(=O)(=O)NC3=NCCC3)c2)cc1 | 68.9 | 64.6
3 | c1ccc(-c2ccc(-c3nc(-c4ccccn4)no3)cc2)cc1 | 94 | 93.2
4 | CCOC(=O)CSc1nc2cc(C)ccc2cc1C#N | 39.8 | 38.4
5 | CCc1cc2c(=O)[nH]c(-c3ccccn3)nc2s1 | 35.9 | 41
6 | Cc1cc(-c2ccccc2)nc(N/N=C/c2ccccc2)n1 | 61.6 | 50.3
7 | O=C(Nc1nc2cc3c(cc2s1)OCO3)c1ccco1 | 79.5 | 93.1
8 | Cn1c(N)c(C(=O)CCl)c(=O)n(Cc2ccccc2)c1=O | 96 | 77.9
9 | O=c1c2[nH]c3ccccc3c2ncn1C1CCCCC1 | 75.2 | 74.8
10 | C=C(C)c1nc(Oc2ccccc2)nc(Oc2ccccc2)n1 | 77 | 77.6
11 | Cc1cc(C)nc(Nc2nc(-c3ccccc3)cs2)n1 | 72.5 | 71.3
12 | CSc1ccc(/C=C/C(=O)NC(=O)c2ccccc2O)cc1 | 82.5 | 84.7
13 | CC(C)(C)Nc1ncnc2c1cnn2-c1ccccc1 | 73.8 | 69.5
14 | Cc1csc(NC(=O)c2ccc(OCC3CCCO3)cc2)n1 (configuration not stated) | 54.9 | 64.9
15 | Cc1ccc(Nc2nc(NCc3ccco3)c3ccccc3n2)cc1 | 41.2 | 45.6
16 | COc1ccc2nc(NC(=O)c3ccc([N+](=O)[O-])o3)sc2c1 | 37.6 | 77.8
17 | CCCc1ccc(-c2cc(C(=O)N/N=C/c3ccc([N+](=O)[O-])o3)c3ccccc3n2)cc1 | 91.6 | 93.3
18 | Cc1nc(=S)c2c([nH]1)-c1ccccc1CC21CCCCC1 | 92 | 76.4
19 | O=C(NN=Cc1ccc2c(c1)CCN2)c1cccs1 | 47.9 | 57.8
20 | COc1ccc(C2=NN(C(=O)COC(=O)c3ccc(S(C)(=O)=O)c([N+](=O)[O-])c3)C(c3ccco3)C2)cc1 (configuration not stated) | 92.5 | 98.5
21 | O=C1c2ccc(Cl)cc2S(=O)(=O)c2cccc(C(=O)N3CCN(c4ccc(Cl)cn4)CC3)c21 | 94.8 | 83.5
22 | COc1ccc2oc(=Nc3ccccc3)c(-c3nc4ccccc4[nH]3)cc2c1 | 52.8 | 55
23 | NC(Cc1ccc(C(F)(F)F)cc1)c1csc(Nc2nncc3ccccc23)n1 (configuration not stated) | 38.8 | 89.1
24 | CCOc1ccc(-c2ccc(SCC(=O)NCC3CCCO3)nn2)cc1 (configuration not stated) | 41.8 | 32.7
25 | Cc1ccc(C2=NN(C(=O)CCl)C(c3ccco3)C2)o1 (configuration not stated) | 98.5 | 98.2
26 | CCc1n[n+](CC(=O)c2ccccc2)c(N)s1 | 44.6 | 35.9
